These results are taken from the supplement of paper PMC10849652.

Common to all, as to assay: log2 fold change, soluble protein after heating vs DMSO (PISA); higher = thermal stabilisation; K562 cells, 10 uM, 30 min; active = over 0.2 and 3.5 SD of the protein, either way, in both replicates (recomputed)
Compound in assay [1]: CS(=O)(=O)c1ccc(-c2cnc(N)c(C(=O)Nc3ccccc3)n2)cc1
A digest of the protocol:
(§1)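 K562 cells at 2×10^6 cells/mL were exposed to 10 μM compound for 30 min, then aliquots were heated for 3 min across 48°C-58°C, pooled, and extracted in PBS containing 0.5% NP-40 at 4°C. The supernatant after 21,000xg for 90 min was taken as soluble protein and measured by TMTpro 16plex LC-MS/MS with channel sums equalised. Thermal stability is reported relative to control samples, with values from duplicates. Fold changes are given on a log2 scale.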

Compound in a further assay: C[C@@H](Oc1cc(-c2cnn(C3CCNCC3)c2)cnc1N)c1c(Cl)ccc(F)c1Cl [crizotinib]
The method in brief:
as §1

Compound in assay [2]: C[C@@H]1COCCN1C2=NC(=NC(=C2)C3(CC3)S(=O)(=O)C)C4=C5C=CNC5=CC=C4
A digest of the protocol: as §1

Compound in assay [3]: C[C@H](C1=CC=C(C=C1)C(=O)NC2=C3C=CNC3=NC=C2)N
The method in brief: as §1

Compound in the next assay: C[C@H](Nc1ncnc2nc[nH]c12)c1cc2cccc(Cl)c2c(=O)n1-c1ccccc1 [duvelisib]
The method in brief:
as §1

Compound in a further assay: Cc1cc(Nc2cc(CN3CCOCC3)c3nc(C)c(Cc4ccc(Cl)cc4F)n3n2)n[nH]1 [gandotinib]
The method in brief:
as §1

Compound in a further assay: Cc1cc(Nc2cc(N3CCN(C)CC3)nc(Sc3ccc(NC(=O)C4CC4)cc3)n2)n[nH]1 [tozasertib]
A digest of the protocol:
as §1

Compound in assay [4]: Cc1cc(SCc2sc(-c3ccc(C(F)(F)F)cc3)nc2C)ccc1OCC(=O)O
A digest of the protocol: as §1

Compound in another assay: Cc1ccc(-n2nc(C(C)(C)C)cc2NC(=O)Nc2ccc(OCCN3CCOCC3)c3ccccc23)cc1 [doramapimod]
The method in brief:
as §1

Compound in another assay: Cc1ccc(C(=O)N(CCCN)[C@@H](c2nc3cc(Cl)ccc3c(=O)n2Cc2ccccc2)C(C)C)cc1 [ispinesib]
The method in brief:
as §1

Compound in another assay: Cc1ccc(NC(=O)c2ccc(CN3CC[C@H](N(C)C)C3)c(C(F)(F)F)c2)cc1Nc1nccc(-c2cncnc2)n1 [bafetinib]
The method in brief: as §1

Compound in assay [5]: Cc1cccc(CC(=O)N2CCc3c2ccc(-c2cn(C)c4ncnc(N)c24)c3F)n1
A digest of the protocol: as §1

Compound in another assay: Cc1cn(-c2cc(NC(=O)c3ccc(C)c(Nc4nccc(-c5cccnc5)n4)c3)cc(C(F)(F)F)c2)cn1 [nilotinib]
A digest of the protocol: as §1

Compound in assay [6]: Cc1nc(Nc2n[nH]c3c2CN(C(=O)N[C@H](CN(C)C)c2ccccc2)C3(C)C)c2sccc2n1
The method in brief: as §1

Compound in a further assay: Cc1nc(Nc2ncc(C(=O)Nc3c(C)cccc3Cl)s2)cc(N2CCN(CCO)CC2)n1 [dasatinib]
A digest of the protocol:
as §1

Compound in assay [7]: Cc1ncc(-c2ccnc(Nc3ccc(S(C)(=O)=O)cc3)n2)n1C(C)C
The method in brief: as §1

Compound in assay [8]: Cn1cc(-c2ccc3c(c2)CCN3C(=O)Cc2cccc(C(F)(F)F)c2)c2c(N)ncnc21
The method in brief: as §1

Compound in assay [9]: Cn1cc(-c2ccc3nnc(C(F)(F)c4ccc5ncccc5c4)n3n2)cn1
A digest of the protocol: as §1

Compound in the next assay: Cn1cncc1[C@@](N)(c1ccc(Cl)cc1)c1ccc2c(c1)c(-c1cccc(Cl)c1)cc(=O)n2C [tipifarnib]
A digest of the protocol: as §1

Compound in the next assay: FC(F)(F)c1ccc(/C=C/c2nc(COc3ccc(CCCCn4ccnn4)cc3)co2)cc1 [mubritinib]
A digest of the protocol:
as §1

The full data set covers some 7,900 targets. This sample favours those with a hit. About 0.6% of all pairs of compound and target were hits. Values without a mark were called inactive.

Chain of UniProt Q86X83 (Q86X83 whole entry, looked up): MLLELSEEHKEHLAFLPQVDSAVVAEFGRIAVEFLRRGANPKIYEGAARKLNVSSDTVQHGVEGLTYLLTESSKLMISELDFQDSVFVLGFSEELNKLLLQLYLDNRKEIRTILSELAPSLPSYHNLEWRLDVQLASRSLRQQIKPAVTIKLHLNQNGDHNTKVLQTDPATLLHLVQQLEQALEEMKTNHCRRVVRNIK
Chain of UniProt Q8IWY9 (Q8IWY9 whole entry, looked up): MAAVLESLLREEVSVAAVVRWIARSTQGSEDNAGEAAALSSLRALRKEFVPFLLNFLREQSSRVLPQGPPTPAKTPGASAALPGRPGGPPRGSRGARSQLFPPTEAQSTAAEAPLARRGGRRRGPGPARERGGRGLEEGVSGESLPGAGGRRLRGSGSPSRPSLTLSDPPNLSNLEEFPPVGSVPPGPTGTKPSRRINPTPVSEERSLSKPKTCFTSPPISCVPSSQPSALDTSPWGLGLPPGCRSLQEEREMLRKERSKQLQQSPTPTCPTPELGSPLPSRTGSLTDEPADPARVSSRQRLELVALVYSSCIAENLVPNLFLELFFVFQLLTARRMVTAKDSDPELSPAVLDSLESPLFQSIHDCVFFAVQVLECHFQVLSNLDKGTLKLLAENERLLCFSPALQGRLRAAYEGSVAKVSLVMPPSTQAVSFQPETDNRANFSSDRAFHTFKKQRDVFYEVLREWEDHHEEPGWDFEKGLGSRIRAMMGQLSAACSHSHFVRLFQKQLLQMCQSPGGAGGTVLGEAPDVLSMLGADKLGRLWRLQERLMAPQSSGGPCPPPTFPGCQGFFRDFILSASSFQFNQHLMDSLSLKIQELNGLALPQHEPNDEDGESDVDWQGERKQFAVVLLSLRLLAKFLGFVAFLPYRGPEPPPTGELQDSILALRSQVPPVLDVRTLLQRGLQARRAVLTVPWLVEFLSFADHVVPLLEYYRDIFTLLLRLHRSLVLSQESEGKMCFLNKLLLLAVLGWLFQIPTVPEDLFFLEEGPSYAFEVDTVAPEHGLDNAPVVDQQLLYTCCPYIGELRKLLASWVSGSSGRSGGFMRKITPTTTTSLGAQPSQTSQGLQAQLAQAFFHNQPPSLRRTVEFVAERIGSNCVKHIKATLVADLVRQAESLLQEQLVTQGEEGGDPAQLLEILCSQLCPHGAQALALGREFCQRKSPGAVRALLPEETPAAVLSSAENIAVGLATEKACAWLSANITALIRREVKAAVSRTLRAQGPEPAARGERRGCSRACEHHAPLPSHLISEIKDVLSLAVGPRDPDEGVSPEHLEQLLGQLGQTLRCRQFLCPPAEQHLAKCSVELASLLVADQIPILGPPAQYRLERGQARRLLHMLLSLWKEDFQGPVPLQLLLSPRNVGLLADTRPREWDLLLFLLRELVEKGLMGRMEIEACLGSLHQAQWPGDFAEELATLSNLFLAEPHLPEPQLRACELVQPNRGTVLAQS
Chain of UniProt P21964 (P21964 whole entry, looked up): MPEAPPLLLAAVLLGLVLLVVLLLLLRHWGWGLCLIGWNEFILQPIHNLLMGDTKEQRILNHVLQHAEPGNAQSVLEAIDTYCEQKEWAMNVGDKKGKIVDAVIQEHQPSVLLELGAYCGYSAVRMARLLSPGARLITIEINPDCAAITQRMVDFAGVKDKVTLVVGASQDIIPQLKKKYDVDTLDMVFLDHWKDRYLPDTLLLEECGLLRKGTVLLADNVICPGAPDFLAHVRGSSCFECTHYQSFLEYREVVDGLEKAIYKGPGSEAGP
Chain of UniProt P10606 (P10606 whole entry, looked up): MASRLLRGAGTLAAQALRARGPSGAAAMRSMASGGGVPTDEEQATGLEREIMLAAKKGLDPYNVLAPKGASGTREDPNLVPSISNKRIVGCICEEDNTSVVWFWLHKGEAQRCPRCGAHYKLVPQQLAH
Chain of UniProt Q99627 (Q99627 whole entry, looked up): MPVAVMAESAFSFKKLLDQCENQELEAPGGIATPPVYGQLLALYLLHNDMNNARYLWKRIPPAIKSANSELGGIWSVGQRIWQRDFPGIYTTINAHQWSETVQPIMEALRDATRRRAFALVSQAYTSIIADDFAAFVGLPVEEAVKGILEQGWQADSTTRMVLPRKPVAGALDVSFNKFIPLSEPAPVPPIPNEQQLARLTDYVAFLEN
Chain of UniProt P51798 (P51798 whole entry, looked up): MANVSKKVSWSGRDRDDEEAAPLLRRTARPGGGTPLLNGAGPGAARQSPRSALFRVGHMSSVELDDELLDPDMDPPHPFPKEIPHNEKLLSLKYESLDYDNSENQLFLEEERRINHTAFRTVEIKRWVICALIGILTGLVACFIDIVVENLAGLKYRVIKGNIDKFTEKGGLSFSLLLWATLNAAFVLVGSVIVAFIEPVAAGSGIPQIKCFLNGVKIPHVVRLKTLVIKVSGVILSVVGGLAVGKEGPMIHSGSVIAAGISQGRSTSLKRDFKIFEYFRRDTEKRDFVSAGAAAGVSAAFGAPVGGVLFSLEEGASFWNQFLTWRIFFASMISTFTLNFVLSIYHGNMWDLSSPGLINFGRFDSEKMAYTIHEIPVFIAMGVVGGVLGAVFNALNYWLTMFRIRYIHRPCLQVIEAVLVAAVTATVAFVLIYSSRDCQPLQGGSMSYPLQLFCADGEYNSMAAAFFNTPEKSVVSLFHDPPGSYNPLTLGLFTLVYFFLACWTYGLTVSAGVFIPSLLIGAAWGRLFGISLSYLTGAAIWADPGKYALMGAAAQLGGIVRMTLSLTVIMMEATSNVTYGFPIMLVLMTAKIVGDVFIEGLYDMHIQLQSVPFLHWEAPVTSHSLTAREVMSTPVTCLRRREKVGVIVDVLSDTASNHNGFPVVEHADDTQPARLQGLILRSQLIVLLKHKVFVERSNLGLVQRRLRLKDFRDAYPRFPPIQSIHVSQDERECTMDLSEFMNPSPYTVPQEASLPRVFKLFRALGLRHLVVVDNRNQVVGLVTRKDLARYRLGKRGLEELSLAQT

Turning to CDAN1 (UniProt Q8IWY9), the log2 fold change in [1] was 0.058; in the assay with crizotinib it was 0.024; in assay [2] it was 0.175; in assay [3] it was 0.066; in the assay with duvelisib, 0.025; with gandotinib, -0.054. Further, the log2 fold change was -0.098 with tozasertib; 0.008 in assay [4]; 0.034 with doramapimod; -0.02 with ispinesib; -0.012 with bafetinib; -0.014 in assay [5]. Besides, the log2 fold change is 0.064 with nilotinib; -0.195 in assay [6]; -0.582 (active) with dasatinib; -0.017 in assay [7]; -0.023 in [8]; 0.008 in [9]. Also, the log2 fold change was 0.011 with tipifarnib and 0.056 in the assay with mubritinib.
Turning to COPS8 (UniProt Q99627), the log2 fold change in assay [1] is -0.017; with crizotinib, 0.07; in assay [2], 0.13; in assay [3], -0.148; in the assay with duvelisib it was 0.096; with gandotinib it was 0.048. Also, the log2 fold change with tozasertib was 0.028; in [4] it was 0.054; in the assay with doramapimod it was 0.107; in the assay with ispinesib, 0.05; with bafetinib, -0.021; in assay [5], 0.025. The log2 fold change in the assay with nilotinib was 0.018; in assay [6] it was -0.008; with dasatinib, 0.006; in [7], 0.007; in assay [8], 0.107; in assay [9], 0.146. Also, the figures for the log2 fold change with tipifarnib and with mubritinib were -0.017 and 0.025, respectively.
For the target COMMD2 (UniProt Q86X83), the log2 fold change in [1] was -0.048; in the assay with crizotinib, -0.13; in [2], 0.102; in assay [3] it was 0.037; with duvelisib, 0.097; with gandotinib it was -0.029. Besides, the log2 fold change with tozasertib is 0.082; in [4], -0.018; in the assay with doramapimod, -0.012; with ispinesib it was 0.014; with bafetinib it was 0.162; in assay [5] it was -0.066. The log2 fold change was -0.132 with nilotinib; -0.069 in assay [6]; -0.177 with dasatinib; 0.097 in [7]; -0.099 in assay [8]; 0.057 in assay [9]. The log2 fold change is 0.025 with tipifarnib and 0.101 in the assay with mubritinib.
Turning to COX5B (UniProt P10606), the log2 fold change in assay [1] is -0.07; with crizotinib, 0.186; in [2] it was 0.081; in [3], -0.169; in the assay with duvelisib it was 0.124; in the assay with gandotinib it was 0.218. Moreover, the log2 fold change was 0.077 with tozasertib; -0.001 in assay [4]; 0.022 in the assay with doramapimod; 0.265 with ispinesib; -0.032 with bafetinib; 0.013 in assay [5]. Besides, the log2 fold change with nilotinib is 0.026; in [6], 0.011; with dasatinib it was 0.105; in [7] it was -0.043; in [8], 0.134; in [9], 0.221. Further, the log2 fold change is -0.108 in the assay with tipifarnib and 0.024 with mubritinib.
COMT (UniProt P21964): the log2 fold change in assay [1] was 0.04; with crizotinib, 0.352 (active); in assay [2] it was 0.053; in assay [3], -0.081; with duvelisib it was 0.109; in the assay with gandotinib, 0.031. Also, the log2 fold change was -0.028 with tozasertib; 0.02 in assay [4]; 0 in the assay with doramapimod; 0.235 (active) with ispinesib; 0.011 in the assay with bafetinib; -0.019 in assay [5]. Further, the log2 fold change with nilotinib was 0.01; in [6] it was 0.119; in the assay with dasatinib, 0.03; in [7], 0.009; in assay [8], 0.073; in assay [9] it was 0.031. Besides, the log2 fold change is 0.002 with tipifarnib and 0.06 in the assay with mubritinib.
Turning to CLCN7 (UniProt P51798), the log2 fold change in assay [1] was -0.037; with crizotinib, -0.814 (active); in [2] it was 0.018; in [3], -0.091; with duvelisib it was -0.089; with gandotinib, -0.193. The log2 fold change was -0.031 with tozasertib; 0.028 in assay [4]; -0.008 with doramapimod; -0.952 (active) with ispinesib; -0.24 with bafetinib; 0.083 in assay [5]. Also, the log2 fold change was -0.035 in the assay with nilotinib; -0.012 in assay [6]; -0.091 with dasatinib; -0.111 in [7]; 0.011 in assay [8]; 0.049 in assay [9]. Moreover, the figures for the log2 fold change with tipifarnib and in the assay with mubritinib were 0.038 and -0.02, respectively.
